# Compound activity deposited in PubChem by National Center for Advancing Translational Sciences (NCATS).
# Nrf2 block: blocks Nrf2 signaling | hit rate 2.1% among 360,000 | A549 ARE-Fluc reporter, luciferase luminescence, 18-24 h | Potency, µM (titrated, usually from 46 µM), usual class: inhibitors; also: nearly all actives have a fitted effect of over 60% in size
#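 Nrf2 function is reported as luminescence of an ARE-controlled luciferase in A549 cells. Compounds were tested at several concentrations, and a CellTiter-Fluor read on the same wells flagged cytotoxicity.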
# A549 tox-1: counter-screen for Nrf2 inhibitors: cytotoxicity in A549 cells; A549 ARE-Fluc cells, CellTiter-Fluor viability, 18-24 h; AID 504648; hit rate 0.16% among 390,000; Potency, µM (doses to about 46 µM), most hits filed as inhibitors
#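 Cytotoxicity counterscreen: CellTiter-Fluor fluorescence was measured in A549 ARE_Fluc cells after 18-24 h of compound exposure in a concentration series. The subsequent BugLite luminescent read reports ARE-luciferase activity.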
# mIDH1 inhibitor: human IDH1 R132H inhibition | O75874 | Potency, µM (titrated, usually from 76.6 µM), usual class: inhibitors | IDH1-R132H enzyme, NADPH consumption, diaphorase/resazurin fluorescence | AID 602179 | hit rate 0.093% among 390,000; also: nearly all actives have a fitted effect of over 65% in size
#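 IDH1-R132H (0.5 ug/mL) preincubated 30 min with compound, then NADPH (0.016 mM) and alpha-KG (2 mM) added; 80 min at RT, pH 7.5. Remaining NADPH coupled via diaphorase/resazurin to fluorescence (540/590 nm); concentration-response curves normalized to no-enzyme control.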
# Nrf2 ARE act: activates Nrf2 signaling | AREc32 ARE-luciferase reporter (MCF7-derived line), luminescence, 24 h | Potency, µM (top dose mostly 46.1 µM), most hits filed as activators | hit rate 0.31% among 410,000; also: nearly all actives have a fitted effect of over 65% in size
#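 Each well held 1000 AREc32 cells, which were incubated with compound for 24 hr at 37 deg C after overnight attachment, and ARE reporter activity was quantified by firefly luciferase luminescence.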
# 12-LOX inh: inhibitors of human 12S-lipoxygenase ALOX12 | P18054 | purified 12hLO, xylenol orange hydroperoxide absorbance | Potency, µM (titrated, usually from 108 µM), hits mostly inhibitors | hit rate 1.1% among 580,000
#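 Hydroperoxide product was detected by ferrous iron/xylenol orange as the 573 to 405 nm absorbance ratio. Arachidonic acid at 40 uM (final) was turned over for 30 min at room temperature by 150 nM human 12hLO, pH 7.0 Hepes buffer, after 15 min compound preincubation.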
# LDHA inh: LDHA (human) enzyme inhibition; purified LDHA, NADH/diaphorase-resazurin fluorescence; active compounds read low; activity change, % (values are at about 110 or 230 µM); hit rate 0.15% among 480,000; AID 1347041; in the data active = activity change below about -30%; inconclusive = mostly about -25% to -30%
#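 Remaining NADH was detected by diaphorase (0.133 mg/mL) converting 37 µM resazurin to fluorescent resorufin, read at 0 and 20 minutes. The preceding 5-minute room-temperature reaction used 2 nM LDHA, 0.2 mM sodium pyruvate and 0.06 mM NADH at pH 7.4.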
# FLuc counter 3: counter-screen for Nrf2 inhibitors: firefly luciferase enzyme inhibition; shares compounds with Nrf2 block; purified firefly luciferase, luminescence inhibition; Potency, µM (doses to about 57.5 µM), actives largely listed as inhibitors; hit rate 4% among 1,400; also: nearly all actives have a fitted effect of over 65% in size
# Target sequence (P08659 whole entry, looked up): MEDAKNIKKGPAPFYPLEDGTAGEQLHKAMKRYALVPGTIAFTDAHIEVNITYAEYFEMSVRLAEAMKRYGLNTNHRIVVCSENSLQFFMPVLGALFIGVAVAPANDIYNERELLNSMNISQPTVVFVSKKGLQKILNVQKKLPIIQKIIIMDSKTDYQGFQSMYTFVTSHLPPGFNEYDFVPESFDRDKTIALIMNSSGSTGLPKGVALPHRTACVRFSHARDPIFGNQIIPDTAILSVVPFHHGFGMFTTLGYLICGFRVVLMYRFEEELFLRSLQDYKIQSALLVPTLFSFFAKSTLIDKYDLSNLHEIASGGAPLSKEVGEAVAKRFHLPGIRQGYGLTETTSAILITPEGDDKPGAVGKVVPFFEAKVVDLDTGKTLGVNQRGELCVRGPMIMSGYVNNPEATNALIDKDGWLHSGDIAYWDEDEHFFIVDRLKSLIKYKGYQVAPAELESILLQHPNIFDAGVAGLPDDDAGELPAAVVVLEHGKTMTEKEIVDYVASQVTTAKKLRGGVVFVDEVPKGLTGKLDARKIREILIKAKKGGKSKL
# A549 tox-2: counter-screen for Nrf2 inhibitors: cytotoxicity in A549 ARE cells | shares compounds with Nrf2 block | hit rate 2% among 1,400 | Potency, µM (titrated, usually from 46.1 µM), hits mostly inhibitors | A549 ARE-Fluc cells, cytotoxicity counterscreen;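 also: cells exposed to compounds for 18 to 24 hours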
# ARE-Fluc inh: confirmation of Nrf2 inhibitors in A549 ARE reporter cells. shares compounds with Nrf2 block. A549 ARE-firefly luciferase reporter, luminescence. Potency, µM (highest dose often 46.1 µM), usual class: inhibitors. hit rate 74% among 1,400. AID 720524; also: nearly all actives have a fitted effect of over 65% in size
# Numbers stand for hits; n = inactive; u = inconclusive; x = not tested or not shown; [ ] = another dose, or the depositor's remark. Rows were chosen to be rich in hits. Some 2.7% of all compounds tested hit in one or more screens of this group. Unless noted, calls follow the shape of the dose curve; as a rule, active = well fitted curve in the direction sought with a large enough effect; inconclusive = small, poorly fitted or top-dose-only effect, or another doubt; inactive = no such curve, though single readings can be large; an effect the other way counts as inactive or inconclusive.
SMILES,Nrf2 block,A549 tox-1,mIDH1 inhibitor,Nrf2 ARE act,12-LOX inh,LDHA inh,FLuc counter 3,A549 tox-2,ARE-Fluc inh
O=C(Nc1ccccc1)N1CCN(c2ccc(C(F)(F)F)cn2)CC1,6.5µM,n,n,n,n,n,n,n,9.2µM
CN(c1ccccc1)c1nc(N2CCCC2)nc(-n2ccnc2)n1,n,n,n,n,n,n,x,x,x
C=CCNCc1sccc1C,x,x,x,x,n,n,x,x,x
CC(C)n1c(CN(C)Cc2ccccc2)nc2c1c(=O)n(C)c(=O)n2C,0.46µM,n,n,n,u,n,n,n,4.1µM
Cc1nc(N2CCCCC2)sc1C(=O)c1cccc([N+](=O)[O-])c1,2.9µM,n,n,n,n,n,n,n,n
O=C(Nc1ccc(F)cc1F)N1CCCN(c2ccc(C(F)(F)F)cn2)CC1,6.5µM,n,n,n,n,n,n,n,8.2µM
CC(C)CC(=O)N1CCN(S(=O)(=O)c2ccc(C3CCCCC3)cc2)CC1,8.2µM,n,n,n,n,n,n,n,u
CCCCc1cc(=O)oc2c(C)c(OC(C)C(=O)NCc3ccccn3)ccc12 (centres undefined),x,x,x,x,n,n,x,x,x
CCOC(=O)c1ccc(NC(=O)COC(=O)c2ccc3ccccc3n2)cc1,x,x,x,x,u,n,x,x,x
Nc1nc(-c2ccco2)nn1C(=O)c1ccc(Cl)cc1,7.3µM,n,n,n,n,n,n,n,4.1µM
Cc1nc(SCC(=O)NC2(C#N)CCCC2)n(C2CCCC2)c1C,x,x,x,x,n,n,x,x,x
CSc1ncccc1C(=O)OCc1ccccc1,n,n,n,n,n,n,x,x,x
Cc1cc(N2CCCC2)nc(Nc2ccc(NS(=O)(=O)c3ccc(Br)cc3)cc2)n1,x,x,x,x,u,n,x,x,x
O=C(Nc1ccc(C(F)(F)F)cc1)C1CCN(/C=C/C(=O)C(F)(F)F)CC1,x,x,x,x,u,n,x,x,x
CCCNC(=O)NC(=O)CSC1=Nc2ccccc2CS1,x,x,x,x,n,n,x,x,x
COC(=O)c1ccccc1-c1c2ccc(=N)cc-2oc2cc(N)ccc12,1.2µM,n,u,n,n,-58,n,n,8.2µM
C[C@@H]1C[C@H]2[C@@H]3CCC4=CC(=O)C=C[C@]4(C)[C@@]3(F)C(O)C[C@]2(C)[C@@]1(O)C(=O)CO (some centres undefined),0.0052µM,n,x,x,x,n,n,n,0.0065µM
CCOC(=O)c1ccccc1OC(=O)c1ccccc1,x,x,x,x,n,n,x,x,x
N#Cc1nc(N2CCCC2)nc(N2CCCC2)n1,5.2µM,n,n,n,n,n,n,n,13µM
c1ccc(C[n+]2ccc3ccccc3c2)cc1,u,n,n,n,n,n,x,x,x
CC1(C)CC(N2CCCC2)=CC(=[N+]2CCCC2)C1,2.1µM,n,n,n,40µM,n,n,n,5.2µM
O=C(N[C@@H]1CN(Cc2cc(F)cc(F)c2)C[C@H]1CO)c1ccccc1,x,x,x,x,n,x,x,x,x
O=C(c1ccsc1)N(Cc1cccs1)C1CC1,x,x,x,x,n,n,x,x,x
CCCNC(=S)Nc1ccc(Br)cc1,x,n,n,n,u,n,x,x,x
COc1ccc(CCNc2c(C)c(C)nc3ncnn23)cc1,1µM,u,n,n,n,n,n,n,2.1µM
SMILES,Nrf2 block,A549 tox-1,mIDH1 inhibitor,Nrf2 ARE act,12-LOX inh,LDHA inh,FLuc counter 3,A549 tox-2,ARE-Fluc inh
COc1cc(NC(=O)c2cccc(COCC(F)(F)C(F)F)c2)cc(OC)c1OC,9.2µM,n,n,n[9.22 µM],n,n,n,n,n
COC(=O)c1ccc(C2c3c(-c4ccccc4O)n[nH]c3C(=O)N2Cc2ccncc2)cc1 (centres undefined),n,n,n,n,u,n,x,x,x
Cc1ccc(S(=O)(=O)NCc2ccc(C(=O)N3CCN(c4ccc([N+](=O)[O-])cc4)CC3)cc2)cc1,5.2µM,u,n,n,n,n,n,n,5.8µM
Cc1cc([N+](=O)[O-])cc2c1-c1ncccc1C2=Nc1ccccc1,n,n,n,n,n,n,x,x,x
CC(=O)Nc1cccc(-n2nnnc2SCc2nc3ccccc3[nH]2)c1,x,x,x,x,n,n,x,x,x
Cc1ccc(-c2nc(Nc3cccc(O)c3)c3ccccc3n2)cc1,n,n,n,n,u,n,x,x,x
COc1cc2sc3ccc(C#Cc4ccc(N)cc4)cc3c(=O)c2cc1OC,4.6µM,n,n,n,n,n,n,u,2.3µM
COC(=O)C1=C(C)NC(=O)NC1c1ccc(OC)c(OC)c1 (centres undefined),x,x,n,n,n,n,x,x,x
COc1ccc(C(=O)NCC(=O)OCC(=O)c2ccccc2)cc1,x,x,x,x,u,n,x,x,x
CN(c1cccc(NC(=O)CN(c2ccc(C34CC5CC(CC(C5)C3)C4)cc2)S(C)(=O)=O)c1)S(C)(=O)=O,7.3µM,u,n,n,x,n,n,u,21µM
Nc1nc(Cl)nc2c1ncn2[C@H]1C[C@H](O)[C@@H](CO)O1,0.013µM,n,n,n,u,n,n,n,5.8µM
CCN(CC)C(=O)c1ccc2nc3ccccc3nc2c1,1.5µM,u,n,n,n,n,u,u,x
Nc1cc[n+](CC(=O)c2ccccc2)cc1,8.2µM,n,n,n,n,n,n,n,u
COC(=O)c1ccc(C2C(c3ccc(C)cc3)=C(O)C(=O)N2CCc2ccccc2)cc1 (centres undefined),x,x,x,x,u,n,x,x,x
COc1ccc(S(=O)(=O)Nc2ccc(Cc3ccncc3)cc2)cc1OC,6.5µM,n,n,n,u,n,n,n,u
Cc1c(N)cc[n+](CC(=O)c2ccccc2)c1C,4.1µM,n,n,n,n,n,n,n,15µM
C=C(C)Cn1c(-n2nc(C)c(C)c2C)nc2c1c(=O)n(C)c(=O)n2C,x,x,x,x,n,n,x,x,x
